GLP1R inv ag – inverse agonists of human GLP-1 receptor | Potency, µM (highest dose often 38.3 µM), without a hit: at the highest dose activity change, negative = inhibition, actives largely listed as inhibitors | P43220 | HEK293 GLP-1R CRE-luciferase, luminescence, 24 h; GLP-1R form is constitutively active | hit rate 1.6% among 410,000; also: % is scaled to controls: 0 for no effect and ±100 for the full control effect; nearly all actives have a fitted effect of over 55% in size
Target sequence (P43220 whole entry, looked up): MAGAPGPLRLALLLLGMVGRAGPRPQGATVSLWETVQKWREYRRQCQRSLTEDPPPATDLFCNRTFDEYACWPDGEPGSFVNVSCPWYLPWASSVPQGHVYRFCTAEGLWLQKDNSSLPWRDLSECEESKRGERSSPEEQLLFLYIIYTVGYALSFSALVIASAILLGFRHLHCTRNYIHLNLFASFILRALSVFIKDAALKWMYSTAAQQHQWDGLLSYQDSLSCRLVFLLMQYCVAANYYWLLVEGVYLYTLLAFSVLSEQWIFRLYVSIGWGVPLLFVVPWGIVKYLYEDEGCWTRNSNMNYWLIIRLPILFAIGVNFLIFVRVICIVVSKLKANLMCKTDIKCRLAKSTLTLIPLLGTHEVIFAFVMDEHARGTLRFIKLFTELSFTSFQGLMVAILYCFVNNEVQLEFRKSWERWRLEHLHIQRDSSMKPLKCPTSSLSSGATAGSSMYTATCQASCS
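Using stably transfected HEK293 (constitutively active GLP-1R, cAMP-luciferase reporter), compounds were incubated 24 hr and luciferase measured by luminescence.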
PTHR1 ag – activates the human parathyroid hormone receptor PTHR1; Q03431; HEK293 GP2 PTHR1 cells, GloSensor cAMP luminescence, 1 h; Potency, µM (top dose mostly 115 µM), without a hit: at the highest dose activation, most hits filed as activators; hit rate 0.075% among 410,000; AID 743266; also: nearly all actives have a fitted effect of over 55% in size
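HEK-293-derived GP2 cells expressing PTHR1 and a GloSensor cAMP reporter, 3,000/well, plated overnight, given luciferin plus IBMX (each 0.5 mM as added) for 1 h at 37 °C, then compound for 1 h at 37 °C. Luminescence was read after 15 min at room temperature.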
GLP-1R agonist – activates the human GLP-1 receptor; HEK293 GLP-1R CRE-luciferase, luminescence, 4-6 h; cells express a hypersensitive GLP-1R form; hit rate 0.007% among 380,000; P43220; AID 624172; Potency, µM (titrated, usually from 45.6 µM), without a hit: top-dose activation, actives largely listed as activators; also: % of control where 0% means no effect
GLP1R cytotox – cytotoxic in the GLP-1 receptor inverse agonist counter-screen; HEK293 cAMP-luciferase reporter cells, luminescence, 24 h; Potency, µM (doses to about 38.3 µM), without a hit: at the highest dose activity change, negative = inhibition, most hits filed as inhibitors; hit rate 0.13% among 410,000; AID 624418;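 also: loss of luciferase light is scored as toxicity; % is scaled to controls: 0 for no effect and ±100 for the full control effect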
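1536-well qHTS counterscreen of the MLSMR; 200 cells/uL, 12 h pre-incubation, 23 nL cpd, 24 h at 37 deg C 5% CO2, luciferase detection reagent, 12 min RT, luminescence. Inhibition = undesired.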
Active calls of the source: *; i = inactive; ? = inconclusive; · = no result given; [ ] = another dose, or the depositor's remark. In the library only some 1.7% were active in any assay of this set; here they are far more common. Calls follow the shape of the dose curve; as a rule, active = well fitted curve in the direction sought with a large enough effect; inconclusive = small, poorly fitted or top-dose-only effect, or another doubt; inactive = no such curve, though single readings can be large; an effect the other way counts as inactive or inconclusive. Potency is read from the fitted curve at half-maximal effect.

SMILES	GLP1R inv ag	PTHR1 ag	GLP-1R agonist	GLP1R cytotox
Clc1cccc(CN2CCc3c([nH]c4ccccc34)C2)c1	?	?	-1%	?
O=C(Nc1cccc(Cl)c1)C1C2CCC3C(CCC21)C3(Cl)Cl (stereo unspecified)	5.6µM*	-21%	-9%	-35%
CCc1cc(Cn2nc(-c3ccccc3)cc2C(=O)NCc2ccccc2OC)on1	11µM*	-15%	-4%	12%
CCC(=O)N1CCc2cc(Br)cc(S(=O)(=O)CCC(=O)NCc3ccc(F)cc3)c21	1%	i	·	5%
Cn1c(=O)cc(SCC(=O)NCc2ccc(F)cc2)c2cc(Cl)ccc21	3%	i	1%	2%
O=C(CSc1nnc(-c2ccccc2Cl)o1)N1CCCc2ccccc21	?	-20%	·	3%
COc1ccccc1N(C)C(=O)Cn1c(=O)oc2cc(S(=O)(=O)N3CCCC3)ccc21	-6%	-34%	-4%	2%
Cc1cc(CN2CCCC(CO)(Cc3cccc(Cl)c3)C2)n[nH]1 (stereo unspecified)	?	i	6%	0%
Cn1nc(-c2ccccc2)cc1NC(=O)Nc1ccccc1F	?	i	7%	-27%
CC(=O)Nc1ccc(-c2csc(NC(=O)Cc3cccc(F)c3)n2)cc1	11µM*	-42%	11%	8%
CN(c1ncc(C(F)(F)F)cc1Cl)N1C(=O)c2cccc(N)c2C1=O	3.2µM*	-22%	7%	45%
C/C=C/c1ccc(OCCCCN2CCN(CC)CC2)c(OC)c1	?	i	6%	8%
Cc1ccccc1OCC(O)CN(Cc1ccccc1O)C1CCCCC1 (stereo unspecified)	11µM*	i	4%	?
Oc1cccc(-c2c3nc(c(-c4cccc(O)c4)c4ccc([nH]4)c(-c4cccc(O)c4)c4nc(c(-c5cccc(O)c5)c5ccc2[nH]5)CC4)C=C3)c1	·	·	-5%	·
CN(Cc1ccccc1N1CCCC1)C(=O)c1cc2ccccc2o1	10µM*	-24%	14%	6%
CSc1ccc(-c2nc3cccc(C)n3c2Nc2ccc(Cl)cc2)cc1	?	-29%	·	2%
Cc1cc(-c2nnco2)c(C)n1-c1ccc(F)cc1	57%	7.1µM*	4%	5%
COc1ccccc1CNC(=O)CN1C(=O)CCc2cc(S(=O)(=O)N3CCCCC3)ccc21	-9%	i	·	-2%
O=S(=O)(c1ccc(Cl)cc1)c1nnn2c1nc(N1CCCCC1)c1sccc12	3%	-24%	·	27%
COc1cc(/C=N/NC(=O)c2ccccn2)ccc1OC(=O)c1ccccc1Br	?	-95%	-30%	11µM*
COC(=O)C1=CN(Cc2ccc(OC)cc2)C=C(C(=O)OC)C1c1cc(OC)c(OC)c(OC)c1	?	i	5µM*	248%
O=C(NCc1cccc(C(F)(F)F)c1)C1CC(c2ccccc2[N+](=O)[O-])=NO1 (stereo unspecified)	?	-18%	-1%	2%
CC(=O)OCC(=O)[C@@]1(O)CCC2C3CCC4=CC(=O)CC[C@]4(C)C3=CC[C@@]21C (stereo partly specified)	·	·	-6%	·
NC(=S)N=Nc1c(O)n(CCCl)c2ccccc12	2.8µM*	-7%	23%	?
Cc1cc(NC(=O)CCn2c(=O)c3cccn3c3cccnc32)ccc1Br	5%	i	·	4%
SMILES	GLP1R inv ag	PTHR1 ag	GLP-1R agonist	GLP1R cytotox
O=C(COc1ccc(Cl)cc1)Nc1ccc2nc(SCC(=O)N3CCOCC3)sc2c1	7%	-15%	·	-10%
CCCC1=Nc2cc(C(=O)NC(C)c3ccccc3)ccc2Sc2ccc(C)cc21 (stereo unspecified)	4.5µM*	-16%	-3%	-19%
CCCn1c(SCC(=O)Nc2ccccc2-c2ccccc2)nnc1-c1ccoc1C	11µM*	-35%	1%	-18%
CCN1CCN(Cc2ccc(NC(=O)c3ccc(C)c(NC(=O)c4c[nH]c5cc(C(F)(F)F)ccc5c4=O)c3)cc2C(F)(F)F)CC1	10µM*	-44%	0%	?
COc1ccc(-c2nn3c(-c4ccc(C)cc4)nnc3c3ccccc23)cc1	8%	i	·	6%
O=C(Cc1ccccc1F)NCC(c1ccco1)N1CCCCC1 (stereo unspecified)	-12%	-22%	6%	-5%
COCCN(CCOC)C(=O)c1cc2sc3ccccc3c2s1	8%	-5%[57.5 µM]	?	-23%
C=CCOc1ccc(CN(C)CC(O)COc2ccc(CCC(C)=O)cc2)cc1 (stereo unspecified)	11µM*	-13%	4%	8%
Cc1cc(C(=O)COC(=O)c2ccc[nH]c2=O)c(C)n1-c1ccccc1F	-22%	-46%	-6%	6%
COc1ccc(OC)c(NC(=O)Nc2c(C)n(C)n(-c3ccccc3)c2=O)c1	0%	10%	·	10%
CCN(CC)c1ccc(/C=N/NC(=O)c2ccoc2C)c(O)c1	3.5µM*	i	-3%	51%
CC(C)N(CC#CCC(O)(c1ccccc1)C1CCCC1)CCO (stereo unspecified)	?	-14%	-3%	-1%
CN(CCOc1ccc(Cl)cc1)C(=O)c1cc(-c2ccco2)nc2ccccc12	10µM*	-33%	2%	?
N/C(=N\OC(=O)c1cc([N+](=O)[O-])ccc1Cl)c1ccccn1	3%	-30%	5%	-60%
Cc1ccccc1CNC(=O)C1CCN(c2nnc(-n3c(C)ccc3C)s2)CC1	0%	-54%	·	1%
CCN(CC)C(=O)C1CCCc2c1[nH]c1ccc(Cl)cc21 (stereo unspecified)	4.5µM*	-14%	-7%	-16%
Cc1noc(C)c1C(=O)OCC(=O)Nc1ccc(N2CCOCC2)cc1	1%	18µM*	-5%	-1%
CCOC(=O)CCC(=O)Nc1ccc(S(=O)(=O)N2CCc3ccccc32)cc1	9%	-46%	-3%	7%
COc1cccc(C(=O)O/N=C(\N)c2ccncc2)c1OC	1%	i	6%	-4%
Cn1c(=O)n(CCc2ccccc2)c(=O)c2c1nc1n2CCCN1CCc1ccccc1	2.2µM*	-24%	-43%	-9%
CCOCCCNC(=O)/C(C#N)=C/c1ccc(Cl)c([N+](=O)[O-])c1	11µM*	i	-8%	?
CN1CCN(c2nc(-c3ccc(C(C)(C)C)cc3)nc3ccccc23)CC1	8.9µM*	-15%	-1%	7%
CCOc1ccc(-c2[nH]ncc2-c2ccccc2)c(O)c1	10µM*	-17%	5%	-3%
O=C(C(Cc1ccccc1)n1cccc1)N1CCN(c2cccc(Cl)c2)CC1 (stereo unspecified)	11µM*	-36%	-2%	-7%
Cc1ccc2nc(-c3ccccc3F)c(Nc3ccc(Cl)cc3)n2c1	11µM*	-34%	·	0%
